# Source: PubChem BioAssay
# The list is not random: actives were taken first. Their share in the collection is about 6.2%.
# HT1080-NT tox = kills 2HG-producing HT-1080-NT fibrosarcoma cells. HT-1080-NT fibrosarcoma viability, CellTiter-Glo ATP luminescence, 48 h. hit rate 1.6% among 360,000. Potency, µM (titrated, usually from 46.1 µM), for inactives: at the top dose activity, negative = less viability, actives largely listed as cytotoxic;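 further: NT is the 2HG producing partner of a matched IDH1 knockdown line; 0% = DMSO-treated cells and -100% = media-only wells without cells; nearly all actives have a fitted effect of over 55% in size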
#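 Read-out is CellTiter-Glo luminescence after 10 minutes at room temperature, following 48 hours' compound treatment of HT-1080-NT cells (750 cells/well, RPMI, 5% FBS, 37 degrees C).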
# S2 tox = reduces viability in counter-screen for ATXN expression inhibitors. S2 cells (HEK-293 line with an ATXN2-luciferase reporter) viability, CellTiter-Fluor protease fluorescence, 24 h. Potency, µM (doses to about 56.7 µM), usual class: cytotoxic. hit rate 0.49% among 400,000. AID 651635; further: nearly all actives have a fitted effect of over 40% in size
# KB-3-1 cytotox = KB-3-1 parental cell cytotoxicity; KB-3-1 viability, CellTiter-Glo ATP luminescence, 72 h; Potency, µM (doses to about 46.1 µM), hits mostly cytotoxic; hit rate 1.4% among 400,000; AID 1347075; further: on the % scale 0 is the no-effect control and ±100 the full control effect; nearly all actives have a fitted effect of over 60% in size
#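 KB-3-1 parental drug-naive adenocarcinoma cells in DMEM/10% FBS, incubated 72 h at 37 C with pin-transferred compounds across a concentration series. Viability by CellTiter-Glo luminescence; concentration-response curves fitted after normalization.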
# ATXN2 expr inh = ATXN2 expression inhibition; HEK-293 ATXN2-luciferase reporter, luminescence, 24 h; Potency, µM (doses to about 57 µM), without a hit: at the highest dose activity change, negative = inhibition, hits mostly inhibitors; hit rate 0.72% among 360,000; further: on the % scale 0 is the no-effect control and ±100 the full control effect; nearly all actives have a fitted effect of over 55% in size
#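 ATXN2-luciferase reporter cells (luciferase flanked by upstream and downstream ATXN2 gene portions) were treated 24 h at 37 °C with compounds at up to 57 uM. SteadyGlo luminescence gave expression; GF-AFC fluorescence gave viability.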
# HT1080 IDH1KD tx = kills HT-1080 cells with IDH1 knockdown; Potency, µM (highest dose often 46.1 µM), without a hit: top-dose activity, negative = toxicity, most hits filed as cytotoxic; HT-1080 IDH1 knockdown viability, ATP luminescence, 48 h; hit rate 2% among 360,000;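 further: 0% = DMSO wells and -100% = cell-free medium wells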
#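 HT-1080-IDH1KD cells (IDH1 knocked down), 750/well in RPMI with 5% FBS, treated with compound 48 h at 37 degrees C. Viability by CellTiter-Glo luminescence, normalised to DMSO and no-cell wells; concentration-response curves classed.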
# KB-V1 MDR tox = kills drug-selected multidrug resistant KB-V1 cells | KB-V1 MDR cells viability, CellTiter-Glo, 72 h | Potency, µM (titrated, usually from 46.1 µM), hits mostly cytotoxic | hit rate 3.4% among 400,000; further: on the % scale 0 is the no-effect control and ±100 the full control effect; nearly all actives have a fitted effect of over 60% in size
#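 Cytotoxicity via CellTiter-Glo luminescence after 72 h compound exposure at 37 degrees C. Cells: drug-selected KB-V1 line, DMEM phenol-red free plus 10% FBS. Compounds tested at multiple concentrations; normalized data fitted to concentration-effect curves.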
# Starred values were filed as active, the others as inactive; i = inactive; u = inconclusive; x = no result shown; [ ] = another dose, or the depositor's remark. The call rests on the fitted dose curve; in most records, active means well fitted curve in the direction sought with a large enough effect; inconclusive means small, poorly fitted or top-dose-only effect, or another doubt; inactive means no such curve, though single readings can be large; an effect the other way counts as inactive or inconclusive. Potency means the concentration at half of the fitted maximal effect.
SMILES,HT1080-NT tox,S2 tox,KB-3-1 cytotox,ATXN2 expr inh,HT1080 IDH1KD tx,KB-V1 MDR tox
CN(C)C(=S)N=c1ssc(=S)n1Cc1ccccc1,5.8µM*,u,u,-23%,8.2µM*,u
COc1cc(/C=C/C(=O)O)ccc1O,-1%,i,i,-1%,5%,i
CCn1cc(/C=C(\NC(=O)c2ccc(C)cc2)C(=O)NCCCn2ccnc2)c2ccccc21,x,i,i,-1%,x,u
O=C(CCl)Nc1ccc(N=Nc2ccccc2)cc1,u,20µM*,i,x,-3%,i
C=CCC[C@@H](Cc1ccc(F)cc1)C(=O)OC[C@H](Cc1c[nH]c2ccccc12)NC(=O)[C@@H](CC=C)CC(=O)N[C@H](CO)Cc1ccccc1,-20%,u,i,-18%,-27%,u
CC1(C)OC(=O)C2(Cc3ccccc3N3CCC(c4ccccc4)CC32)C(=O)O1 (stereo not given),x,x,i,x,x,i
O=C(CN1CCN(S(=O)(=O)c2ccccc2)CC1)Nc1ccccc1C(=O)NC1CC1,6%,i,i,-1%,14%,6.5µM*
CC1(C)CCC(=O)c2ccccc21,1%,i,i,3%,-6%,i
COc1ccc(C(=O)N2CCCC(c3nc(-c4ccc(OC)c(OC)c4)no3)C2)c(OC)c1 (stereo not given),-4%,i,i,1%,-8%,4.1µM*
CCOc1cccc(-c2nnc3sc(COc4ccc(C)cc4)nn23)c1,14%,i,i,-15%,12%,i
CC(C)c1ccc(C2N3CC4(C)CN2CC(c2ccccc2)(C3)C4=O)cc1 (stereo not given),x,i,i,14%,x,i
CC(=O)N1CCN(C(=O)/C(C#N)=C/c2ccc3c(c2)OCO3)CC1,12%,i,i,4%,-1%,i
COc1ccc(-c2nn(-c3ccc(F)cc3)c3c2cnc2cc4c(cc23)OCO4)cc1,x,i,i,12%,x,i
OC[C@H]1O[C@@H](n2cnc3c2NC=NC[C@@H]3O)C[C@H]1O,x,x,x,-8%,x,x
Cc1cc(C)n(CCC(=O)N/N=C/c2ccccc2O)n1,-20%,u,u,u,-24%,8.2µM*
COC(=O)c1cnn(-c2nc(OC)cc(OC)n2)c1C,-3%,i,i,1%,2%,16µM*
CCSc1ncc(Cl)c(C(=O)Nc2ccc(S(=O)(=O)Nc3nccc(C)n3)cc2)n1,x,i,i,-14%,x,i
COc1ccc(N2CC(C(=O)N/N=C/c3ccc([N+](=O)[O-])cc3)CC2=O)cc1 (stereo not given),8%,i,i,11%,5%,i
COc1ccc(NC(C)=O)cc1NC(=O)c1cccc(S(=O)(=O)N2CCN(Cc3ccccc3)CC2)c1,-2%,i,i,3%,15%,16µM*
Cc1ccc(CSc2nccc(-c3c(C)nc4ccccn34)n2)cc1,2%,u,18µM*,x,1%,6.5µM*
O=C1/C(=C\c2cccnc2)Sc2ccccc21,u,i,i,18%,u,i
Cc1c(C(=O)Nc2cccc(Cl)c2)oc2ccc(S(=O)(=O)N3CCCCCC3)cc12,x,i,i,-6%,x,i
Cc1cc(Cl)ccc1OC(C)C(=O)N1CCCN(C(=O)C(C)Oc2ccc(Cl)cc2C)CC1 (stereo not given),18µM*,u,13µM*,u,21µM*,u
Cc1cc(C(=O)N/N=C/c2c(C)nn(-c3ccccc3)c2C)n[nH]1,-11%,i,i,17%,-3%,i
O=C(Nc1ccccc1)c1ccc2c(c1)CCN2S(=O)(=O)c1ccccc1,0%,u,u,x,-8%,i
SMILES,HT1080-NT tox,S2 tox,KB-3-1 cytotox,ATXN2 expr inh,HT1080 IDH1KD tx,KB-V1 MDR tox
CCOCCCNC(=S)N1CCN(c2nc(-c3ccc(F)cc3)cs2)CC1,21µM*,i,u,u,u,u
O=c1c2ccccc2nc(/C=C/c2cccc([N+](=O)[O-])c2)n1CCCO,-22%,i,i,-22%,u,i
C/C(=N\NC(=O)c1ccc(Cl)c(S(=O)(=O)Nc2ccccc2Cl)c1)c1ccncc1,2%,i,i,1%,0%,23µM*
CC(C)NCC(O)Cn1c2c(c3ccccc31)CCc1c-2cnn1-c1ccccc1 (stereo not given),u,x,16µM*,u,-12%[9.24 µM],21µM*
N#CC1=C(N)NC(SCc2ccccc2)=C(C#N)C12CCCCC2,7.9µM*,u,23µM*,u,7.1µM*,u
Cc1c(C(=O)NCC2(N3CCOCC3)CCCCCC2)cnn1-c1nccc(-c2ccccc2F)n1,x,i,x,x,x,x
COCCSc1nnc(NC(=O)Cc2ccccc2OC)s1,14%,i,i,0%,17%,18µM*
CCC1=NN(C(=O)c2cccc(Br)c2)C(O)(c2ccc(Br)cc2)C1 (stereo not given),u,u,u,u,18µM*,u
O=c1c(Cl)c(Nc2cccc(Cl)c2)cnn1-c1nc2ccccc2s1,-5%,i,u,66%,5%,i
COc1ccc(C(=O)N2CCCC2)cc1S(=O)(=O)N1CCOCC1,5%,i,23µM*,0%,4%,i
COc1ccc(/C=C/C(=O)N2CCC(C(N)=O)CC2)cc1S(=O)(=O)N1CCOCC1,12%,i,i,-14%,22%,i
C/C(=C\C(=O)c1ccc(F)cc1)Nc1ccc(N2CCOCC2)cc1,-3%,u,i,-10%,2%,21µM*
O=c1/c(=C\c2ccc3c(c2)OCO3)sc2n1CCCN=2,1%,i,i,-2%,-4%,13µM*
CCOC(=O)c1cccc(Nc2nc(-c3cccnc3)nc3ccccc23)c1,21µM*,u,u,u,u,u
Cc1cccc(Nc2nc(C)cc(C)n2)c1,12%,i,i,x,16%,i
Cc1ccc(CNC(=O)CSc2nc3c(sc4ccccc43)c(=O)n2CCCC(=O)NCCO)cc1,x,x,i,x,x,i
COc1cc(=O)n2c(c1C(=O)NCc1ccco1)CCN(Cc1c(F)cccc1F)CC2,x,i,x,x,x,x
COc1cc(F)ccc1-c1cc(C(=O)Nc2ccc(C)c(NS(C)(=O)=O)c2)[nH]n1,-18%,i,i,3%,5%,i
CC1CN(c2ccc([N+](=O)[O-])c(NCCOc3ccccc3)c2)CCN1 (stereo not given),15µM*,u,i,0%,16µM*,u
Cc1nn(Cc2ccc(C(=O)Nc3nccs3)cc2)c(C)c1Cl,2%,i,16µM*,-12%,-3%,21µM*
Nc1nc2ccccc2cc1C(=O)NCc1ccc(Cl)cc1Cl,u,u,u,u,-26%,i
Cc1onc(-c2ccccc2)c1-c1nnc(CN2CCN(S(=O)(=O)c3ccccc3F)CC2)o1,-3%,i,u,-17%,0%,3.3µM*
